# This is a sample that favours compounds with a hit; in the whole collection about 15% have one here.
# TDP1 cell noCPT – qHTS for Inhibitors of human tyrosyl-DNA phosphodiesterase 1 (TDP1): qHTS in cells in absence of CPT. DT40 Tdp1-/- hTDP1 cells, no CPT, ATP luminescence, 48 h. Potency, µM (highest dose often 46.2 µM), without a hit: at the highest dose activity change, negative = growth inhibition, usual class: inhibitors. 15% of 420,000 active. AID 686978, 2013; note: nearly all actives have a fitted effect of over 55% in size
#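 Camptothecin absent (DMSO only). Human TDP1-complemented DT40 knockout cells, 400 cells/well, 37 °C for minimum 48 hr; ATP measured via CellTiter-Glo, 30 min dark incubation, luminescence.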
# RORg inh – inhibitors of mouse ROR gamma transcriptional activity; P51450; Potency, µM (series often up to 53.6 µM), inactives show at the top dose activity change, negative = inhibition, most hits filed as inhibitors; AID 2551; 5.4% of 310,000 active; Drosophila S2 Gal4-RORgamma UAS-luciferase reporter, 20 h; note: nearly all actives have a fitted effect of over 60% in size
#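 Compounds are pin-transferred onto Drosophila Schneider cells expressing a copper-inducible Gal4–ROR gamma transactivation domain fusion. After 1 hr, copper sulfate is added to 700 uM final; luciferase is read 20 hr later.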
# ELG1 repair inh – inhibitors of ELG1-dependent DNA repair in HEK293T cells; HEK293T ELG1-luciferase reporter, luminescence, 16 h; DNA damage induced by 5-fluorouridine; Potency, µM (doses to about 46.1 µM), without a hit: at the highest dose activity change, negative = inhibition, most hits filed as inhibitors; 2.3% of 330,000 active; note: nearly all actives have a fitted effect of over 55% in size
#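 Step one: seed 2,000 cells per well. Step two: pin-transfer compound or DMSO alongside 5-fluorouridine. Step three: incubate 16 hr, 37 °C, 5% CO2. Step four: add ONE-Glo, wait 30 min, read luminescence.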
# VP16 counter – inhibits Gal4-VP16 luciferase reporter, ROR gamma counter-screen; 3.5% of 310,000 active; Drosophila S2 Gal4-VP16 UAS-luciferase, luminescence, 20 h; AID 2546; Potency, µM (top dose mostly 53.6 µM), for inactives: at the top dose activity, negative = inhibition, most hits filed as inhibitors;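 note: Gal4-VP16 expression switched on by copper sulfate through the metallothionein promoter; nearly all actives have a fitted effect of over 50% in size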
# DT40 TDP1 CPT – DT40-hTDP1 cell growth loss with CPT; chicken DT40 Tdp1-/-;hTDP1 cells + 20 nM CPT, ATP luminescence, 48 h; Potency, µM (top dose mostly 46.2 µM), inactives show at the highest dose activity change, negative = growth inhibition, most hits filed as inhibitors; 12% of 420,000 active; note: nearly all actives have a fitted effect of over 55% in size
#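 Chicken DT40 Tdp1-/- cells stably complemented with human TDP1 were seeded at 400 cells/well in medium containing 20 nM camptothecin, exposed to pin-transferred compounds, and grown at 37 °C for at least 48 hr. Viability was read as ATP luminescence.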
# ALOX12 inh – inhibitors of human 12S-lipoxygenase ALOX12; P18054; 1.1% of 580,000 active; Potency, µM (doses to about 108 µM), for inactives: top-dose activity change, negative = inhibition, hits mostly inhibitors; purified 12hLO, xylenol orange hydroperoxide absorbance
# Target sequence (P18054 whole entry, looked up): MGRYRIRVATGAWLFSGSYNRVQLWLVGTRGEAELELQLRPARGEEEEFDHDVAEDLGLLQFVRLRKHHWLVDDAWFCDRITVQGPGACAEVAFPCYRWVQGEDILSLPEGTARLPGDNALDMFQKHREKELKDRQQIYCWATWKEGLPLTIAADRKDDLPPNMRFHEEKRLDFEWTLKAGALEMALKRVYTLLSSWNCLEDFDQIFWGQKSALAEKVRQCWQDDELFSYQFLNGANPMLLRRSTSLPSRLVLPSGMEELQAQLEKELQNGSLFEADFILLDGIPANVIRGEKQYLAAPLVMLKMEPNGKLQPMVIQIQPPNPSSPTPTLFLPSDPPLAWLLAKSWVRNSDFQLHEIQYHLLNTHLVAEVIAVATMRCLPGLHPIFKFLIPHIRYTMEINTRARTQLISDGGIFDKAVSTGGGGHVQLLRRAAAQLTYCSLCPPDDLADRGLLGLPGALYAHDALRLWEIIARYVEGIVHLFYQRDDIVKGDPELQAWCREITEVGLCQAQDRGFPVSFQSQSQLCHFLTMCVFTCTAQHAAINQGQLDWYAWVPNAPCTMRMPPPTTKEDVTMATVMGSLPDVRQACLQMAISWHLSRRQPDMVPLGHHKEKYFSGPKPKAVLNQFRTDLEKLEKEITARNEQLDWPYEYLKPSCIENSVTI
#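 Hydroperoxide product was detected by ferrous iron/xylenol orange as the 573 to 405 nm absorbance ratio. Arachidonic acid at 40 uM (final) was turned over for 30 min at room temperature by 150 nM human 12hLO, pH 7.0 Hepes buffer, after 15 min compound preincubation.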
# * hit, by the source's call; ? = inconclusive; . = not tested or not shown; ! = not confirmed by another sample. Calls come from the whole dose curve; as a rule, active = well fitted curve in the direction sought with a large enough effect; inconclusive = small, poorly fitted or top-dose-only effect, or another doubt; inactive = no such curve, though single readings can be large; an effect the other way counts as inactive or inconclusive. % is set by controls: 0 for no effect and ±100 for the full control effect; potency is the fitted concentration of half-maximal effect.
SMILES,TDP1 cell noCPT,RORg inh,ELG1 repair inh,VP16 counter,DT40 TDP1 CPT,ALOX12 inh
COc1ccc(C(=O)C2CCCN(C(=O)Cc3c(C)noc3C)C2)cc1OC (centres undefined),10%,9%,-5%,9%,5%,?
CS(=O)(=O)N(Cc1ccccc1)c1ccccc1C(=O)N1CCN(c2ccccc2)CC1,16µM*,6%,-1%,-2%,21µM*,0%
Cc1ccc(-c2ccccc2)n1-c1cccnc1,.,.,.,.,.,-14%
COc1ccccc1NC(=S)N/N=C/c1cccc(C)c1,?,0.89µM*,?,1.3µM*,?,?
CCN1C(=O)CCN(C2CCCC2)c2nc(Nc3ccc(C(=O)NC4CCN(C)CC4)cc3OC)ncc21,7.3µM*,.,.,.,5.2µM*,?
CC(CC(=O)O)C(=O)c1ccc(Cl)cc1 (centres undefined),.,.,.,.,.,0%
CC(=O)N1CCCc2ccc(NC(=O)c3ccc(OC(C)C)cc3)cc21,16µM*,.,.,.,?,-5%
CC(=O)c1cccc(NS(=O)(=O)c2c(C)nc3sc(C)cn3c2=O)c1,15µM*,.,.,.,18µM*,?
O=C(NCC1CCCO1)c1cc(-c2ccccc2)nc2ccc(Br)cc12 (centres undefined),?,9%,2%,3%,?,-7%
Cc1ccccc1NC1=NCC(c2ccc([N+](=O)[O-])cc2)S1 (centres undefined),?,?,?,22µM*,?,-11%
N#Cc1ccc(C(=O)NC(c2cccs2)C2CCCC2)cc1 (centres undefined),.,.,.,.,.,-21%
CN1CCN(C(N)=NC(=O)c2ccccc2)CC1,-12%,-9%,10%,5%,-4%,-24%
COc1ccc(OC)c(NC(=O)c2cc(-c3cc(Cl)ccc3O)n[nH]2)c1,12µM*,-30%,?,?,18µM*,19%
CCC(=O)/C=C1\Sc2ccc(OC)cc2N1CC,16µM*,-6%,?,-10%,?,0%
COC(=O)c1ccc(/C=C/C(=O)c2ccc(OC)c(OC)c2)cc1,?,4%,?,-6%,?,.
CCNc1nc(-c2ccc(OC(F)F)cc2)c(C)s1,-25%,11µM*,?,-56%,?,-14%
Cc1nc(Nc2nc3ccccc3o2)nc(C)c1C,-69%,11µM*,?,?,-20%,-1%
Cc1ccc(-n2nnnc2-c2cnc(N3CCCC3)nc2C(F)(F)F)cc1,12µM*,?,8%,16µM*,23µM*,29%
Cc1cccc(C)c1-n1nnnc1C(c1ccccc1)N1CCN(C/C=C/c2ccccc2)CC1 (centres undefined),16µM*,.,.,.,21µM*,-8%
CCOC(=O)N1CCC(N2Cc3cccc(C(=O)Nc4ccccc4OC)c3C2=O)CC1,16µM*,-26%,-10%,-1%,23µM*,-29%
OC(c1ccc(F)c(F)c1)c1nc(-c2cnc3ccccc3c2)cs1 (centres undefined),21µM*,.,.,.,?,-11%
CC(=O)c1ccc(NC(=O)N[C@H]2C[C@@](O)(C(=O)N[C@H](Cc3ccccc3)C(N)=O)C[C@@H](O)[C@@H]2O)cc1,.,.,.,.,.,4%
O=C(Nc1cccc(Cl)c1)C1CCCN(c2nn3cc(-c4ccc(F)cc4)nc3s2)C1 (centres undefined),23µM*,.,.,.,?,?
Cc1ccc(N2CCN(C(=O)c3cnn(-c4ccc(F)cc4F)c3C3CCN(C(=O)OC(C)(C)C)CC3)CC2)c(C)c1,23µM*,.,.,.,16µM*,-17%
OC(c1ccccc1)c1nc(-c2ccc(F)c(Cl)c2)cs1 (centres undefined),-39%,.,.,.,16µM*,?
CCc1ccc(NC(=O)CSc2nc3ccccc3c(=O)n2CCC(=O)NC2CCCCC2)cc1,3%,.,.,.,-2%,-10%
Oc1c(Cl)cc(Cl)cc1/C=N/Nc1ncc(Br)cn1,1.3µM*,?,?,21%,1.2µM*,27%
COc1cc2c(cc1OC)C(C)N(C(=O)c1ccccc1Br)CC2 (centres undefined),.,.,.,.,.,5%

# From PubChem
